The list is not random: actives were taken first. Their share in the collection is about 19%.
KB-V1 MDR tox: kills drug-selected multidrug resistant KB-V1 cells; KB-V1 MDR cells viability, CellTiter-Glo, 72 h; Potency, µM (series often up to 46.1 µM), most hits filed as cytotoxic; hit rate 3.4% among 400,000; AID 1347076; note: nearly all actives have a fitted effect of over 60% in size
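qHTS viability screen in drug-selected KB-V1 MDR cells: 72 h compound treatment at 37 degrees C, ATP luminescence end point.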
HT1080-NT tox: kills 2HG-producing HT-1080-NT fibrosarcoma cells; HT-1080-NT fibrosarcoma viability, CellTiter-Glo ATP luminescence, 48 h; Potency, µM (top dose mostly 46.1 µM), without a hit: at the highest dose activity, negative = less viability, most hits filed as cytotoxic; hit rate 1.6% among 360,000;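 note: NT is the 2HG producing partner of a matched IDH1 knockdown line; 0% = DMSO-treated cells and -100% = media-only wells without cells; nearly all actives have a fitted effect of over 55% in size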
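HT-1080-NT; 750 cells/well; 5% FBS RPMI; 48 h compound, 37 degrees C; CellTiter-Glo luminescence; curve fitting and curve-class assignment.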
DT40 TDP1 CPT: growth inhibition of DT40 Tdp1-/-;hTDP1 cells with camptothecin (screen for TDP1 inhibitors). chicken DT40 Tdp1-/-;hTDP1 cells + 20 nM CPT, ATP luminescence, 48 h. hit rate 12% among 420,000. AID 686979. Potency, µM (titrated, usually from 46.2 µM), for inactives: top-dose activity change, negative = growth inhibition, most hits filed as inhibitors; note: nearly all actives have a fitted effect of over 55% in size
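Cell growth measured by CellTiter-Glo luminescence after a minimum 48 h, 37 C compound exposure with 20 nM CPT in Tdp1-knockout DT40 cells stably expressing hTDP1, seeded 400/well; qHTS titration format.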
DT40 TDP1 no CPT: qHTS for Inhibitors of human tyrosyl-DNA phosphodiesterase 1 (TDP1): qHTS in cells in absence of CPT; hit rate 15% among 420,000; AID 686978, 2013; Potency, µM (highest dose often 46.2 µM), for inactives: at the top dose activity change, negative = growth inhibition, most hits filed as inhibitors; DT40 Tdp1-/- hTDP1 cells, no CPT, ATP luminescence, 48 h; note: nearly all actives have a fitted effect of over 55% in size
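Readout: luminescence from CellTiter-Glo after 30 min in the dark at RT. Cells: DT40 Tdp1-/- with stable hTDP1, 400/well. Exposure: compounds alone, ≥48 hr, 37 °C.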
KB-3-1 cytotox: KB-3-1 parental cell cytotoxicity. Potency, µM (series often up to 46.1 µM), hits mostly cytotoxic. AID 1347075. KB-3-1 viability, CellTiter-Glo ATP luminescence, 72 h. hit rate 1.4% among 400,000; note: nearly all actives have a fitted effect of over 60% in size
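Parental KB-3-1 adenocarcinoma cells in phenol-red-free DMEM with 10% FBS were pin-treated with compounds at several concentrations, incubated 72 h at 37 °C, and viability read by CellTiter-Glo luminescence; concentration-effect curves were fitted after normalization.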
HT1080 IDH1KD tx: HT-1080 IDH1 knockdown cell toxicity (counter line); HT-1080 IDH1 knockdown viability, ATP luminescence, 48 h; Potency, µM (doses to about 46.1 µM), for inactives: at the highest dose activity, negative = toxicity, actives largely listed as cytotoxic; hit rate 2% among 360,000; AID 686971;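 note: 0% = DMSO wells and -100% = cell-free medium wells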
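Using the IDH1-knockdown HT-1080 line run in the same batch and compound series as the NT line, viability after 48 h at 37 °C was determined by CellTiter-Glo luminescence and expressed as % activity.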
* marks the source's active call; other numbers are inactive results; i = inactive; u = inconclusive; x = no result given. Calls come from the whole dose curve; as a rule, active = well fitted curve in the direction sought with a large enough effect; inconclusive = small, poorly fitted or top-dose-only effect, or another doubt; inactive = no such curve, though single readings can be large; an effect the other way counts as inactive or inconclusive. Unless noted, % is set by controls: 0 for no effect and ±100 for the full control effect; potency is the fitted concentration of half-maximal effect.

SMILES	KB-V1 MDR tox	HT1080-NT tox	DT40 TDP1 CPT	DT40 TDP1 no CPT	KB-3-1 cytotox	HT1080 IDH1KD tx
CC12CNCC(C)(CN(C(c3ccccc3)c3ccccc3)C1)C2	i	u	16µM*	13µM*	u	u
COc1cccc(/C(C#N)=C/c2c(-c3ccc(Cl)cc3)nc3c(C)cccn23)c1	i	-4%	21µM*	18µM*	u	-17%
COc1ccc(-c2noc(CSc3nnc(Cc4ccccc4)n3-c3ccc(Cl)cc3)n2)cc1	12µM*	u	u	u	i	u
O=C(Oc1ccc(N(C(=O)c2ccncc2)S(=O)(=O)c2cccs2)cc1)c1ccncc1	i	0%	-28%	u	i	11%
O=C(N/N=C/c1cccs1)c1cccc2cc[nH]c12	21µM*	u	u	u	i	16µM*
Cc1ccc(/C=C2/NC(=O)N(c3ccccc3)C2=O)o1	i	-4%	10µM*	16µM*	i	6%
CCc1ccccc1NCc1nnc2n1CCCCC2	i	x	1%	-9%	i	x
COc1ccc(CC(N)c2csc(Nc3cccc(OC)n3)n2)cc1 (centres undefined)	u	26µM*	15µM*	13µM*	i	-25%
Cc1ccc(NC(=O)CN2C(=O)C(c3ccccc3)=NC2(C)C)cc1C	x	x	11%	-6%	x	x
Cc1cccc(Cn2c(SCC(=O)Nc3ccccc3)nc3c2c(=O)[nH]c(=O)n3C)c1	i	-14%	u	21µM*	u	-12%
COc1ccccc1OCCNC(=O)/C=C/c1ccc([N+](=O)[O-])cc1	15µM*	7%	-9%	-30%	i	-1%
COc1ccc(-n2c(C)nc3c(cnn3-c3ccc(C)c(C)c3)c2=O)cc1	i	-5%	23µM*	15µM*	u	3%
Cc1ccccc1NC(=O)c1cc2sccc2n1Cc1ccc(F)cc1	i	x	u	26µM*	i	x
CCOc1cc(C)c(S(=O)(=O)Nc2ccc(F)cc2)cc1C	i	u	16µM*	16µM*	i	u
O=[N+]([O-])c1ccc(N2CCN(c3ccc(O)cc3)CC2)cn1	u	u	u	u	i	u
COc1ccc(/C=N/Nc2ccccn2)cc1OC	i	5%	u	16µM*	i	11%
COCCCn1c(SC(C)C(=O)Nc2c(C)n(C)n(-c3ccccc3)c2=O)n[nH]c1=O (centres undefined)	u	6%	10%	13%	i	1%
O=C(Nc1ccccc1)N1CCN(c2nc(-c3ccccc3)ns2)CC1	i	-30%	23µM*	16µM*	i	-13%
COc1cc2ccccc2cc1C(=O)N1CCN(c2ccccc2O)CC1	i	-8%	u	u	i	-15%
O=C(C[C@H]1C/C=C\CC[C@@H](Cc2ccc(F)cc2)C(=O)OC[C@H]2CCCN2C1=O)N[C@H](CO)Cc1ccccc1	i	1%	u	21µM*	i	0%
O=C(C[C@H]1C/C=C\C[C@H](Cc2ccc(F)cc2)C(=O)O[C@@H](c2ccccc2)CNC1=O)NCCO	i	3%	u	u	u	1%
CCc1nnc2c(Nc3cccc(F)c3)nc3ccc(C(=O)c4ccccc4)cc3n12	9.2µM*	x	6.5µM*	2.9µM*	u	x
Cc1cccc(N2CCN(C(=O)c3ccccn3)CC2C)c1 (centres undefined)	u	u	u	-18%	i	17%
CCOC(=O)Cc1nn(Cc2nc(-c3ccc(C)cc3)cs2)c(=O)c2ccccc12	u	16µM*	-23%	u	i	-8%
Nc1nnnn1/N=C/C(Br)=C/c1ccccc1	u	-30%	0.46µM*	0.58µM*	u	9.2µM*
SMILES	KB-V1 MDR tox	HT1080-NT tox	DT40 TDP1 CPT	DT40 TDP1 no CPT	KB-3-1 cytotox	HT1080 IDH1KD tx
CC(C)N1CCC(N2CCN(Cc3ccc(-c4ccc(Cl)cc4)o3)CC2CCO)CC1 (centres undefined)	i	16µM*	u	18µM*	u	21µM*
CC(C)(C)c1ccc(S(=O)(=O)NC(=O)C2(C)CCN2C(=O)CC2CCCCC2)cc1 (centres undefined)	u	-5%	-13%	-5%	i	4%
CCOc1ccccc1Nc1ccc2cc(S(=O)(=O)N3CCCCC3)ccc2n1	u	x	u	18µM*	u	x
Cc1ccc(N[S+](=O)([O-])c2cc3c(cc2CCc2ccccc2)NC(=O)CO3)cc1C	i	x	x	x	i	x
Oc1ccc(C[C@H]2CNC(=S)N2C[C@H]2CCCN2C[C@H](Cc2ccccc2)N2C[C@H](Cc3ccccc3)N(CC3CCCCC3)C2=S)cc1	i	u	u	13µM*	u	u
COc1ccc(NS(=O)(=O)c2ccc3c(c2)n(C)c(=O)c(=O)n3C)cc1Cl	u	x	-12%	u	i	x
COC(=O)c1ccn(-c2nc(-c3ccco3)cc(C(F)(F)F)n2)n1	i	9%	-27%	u	i	3%
N#Cc1ccc(NC(=O)c2cc(S(=O)(=O)N3CCOCC3)ccc2N2CCCC2)cc1	i	-8%	-18%	-5%	i	-2%
Cc1cc(C)n(CCNC(=O)[C@H]2O[C@@H](n3cnc4c(N)ncnc43)[C@H](O)[C@@H]2O)n1	i	18%	-14%	-2%	i	11%
CC(=O)OC[C@@H]1CN(Cc2ccccc2)C[C@H](n2cnc3c(Nc4ccccc4)ncnc32)O1	i	-6%	u	u	i	1%
CCc1ccc(-c2nc(CN3CCC(C(=O)NCCc4ccc(C)cc4)CC3)c(C)o2)cc1	i	x	-10%	u	i	x
O=C(O)c1ccc(N/N=C/c2ccncc2)cc1	i	1%	-2%	13%	i	-6%
COC(=O)C(Cc1ccc(OC(=O)c2ccc(C(F)(F)F)cc2)cc1)N1Cc2ccccc2C1=O (centres undefined)	i	-5%	16µM*	18µM*	i	-25%
COc1cc(Cl)c(C)cc1N1C(=O)CN(Cc2ccccc2)C1=S	i	-16%	-27%	u	i	-7%
CCCCN1C(=O)C(O)(CC(=O)c2ccco2)c2cc(Br)ccc21 (centres undefined)	i	u	2.6µM*	4.1µM*	15µM*	u
O=C(NCCc1ccccc1)c1cc([N+](=O)[O-])ccc1N1CCOCC1	i	-10%	u	-23%	i	-2%

High-throughput results from PubChem BioAssay.
